PubChem BioAssay (NCI)
The panel holds about 83,000 compounds, 20% with a hit somewhere; the sample as a whole holds those more often.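 Compound tested at a single concentration for 48 hours in 96-well plates; a percent growth value below 10 was scored as active.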 Unmarked numbers belong to inactive results. Active and inactive are the calls of the source.

Tests used:
Assay in all cases: NCI-60 one-dose screen, 48 h (100 = growth as untreated, 0 = no growth, -100 = all killed)
Conditions in all cases: 10 µM
HCT-15 colon = system: HCT-15 colon
HT29 colon = system: HT29 colon
SNB-75 CNS = system: SNB-75 CNS
SNB-19 CNS = system: SNB-19 CNS
U251 CNS = system: U251 CNS
PC-3 prostate = system: PC-3 prostate
SK-MEL-5 melanoma = system: SK-MEL-5 melanoma
UACC-62 melanoma = system: UACC-62 melanoma
LOX IMVI melanoma = system: LOX IMVI melanoma
SK-MEL-28 melanoma = system: SK-MEL-28 melanoma

Row | Compound | growth (HCT-15 colon) | growth (HT29 colon) | growth (SNB-75 CNS) | growth (SNB-19 CNS) | growth (U251 CNS) | growth (PC-3 prostate) | growth (SK-MEL-5 melanoma) | growth (UACC-62 melanoma) | growth (LOX IMVI melanoma) | growth (SK-MEL-28 melanoma)
1 | COC[C@@H](CC(C)C)N=C1NC(=O)/C(=C/c2ccc3ncoc3c2)N1 | 1.92% (active) | 8.17% (active) | -9.28% (active) | 17.5% | 16.4% | 42.4% | 3.83% (active) | -27.3% (active) | 6.76% (active) | 0.832% (active)
2 | COc1ccc(-c2ccc(/C=N/NC(=O)c3[nH]c4ccc(Br)cc4c3-c3ccccc3)o2)cc1 | 26.4% | 55.1% | 33% | 57.6% | 26.2% | 55.1% | 30.3% | 30.4% | 26.7% | 46.9%
3 | CCCCSc1nc(Nc2ccc(/C(C)=N/NC(N)=S)cc2)c(C#N)c(-c2ccc(OC)cc2)n1 | 75.9% | 86.7% | 37.7% | 63.8% | 22.8% | 85.2% | 46.2% | 44.7% | -10.1% (active) | 90.5%
4 | CCOC(=O)C1=C(N)N(c2ccccc2)C2=C(C(=O)CC(C)(C)C2)C1c1ccc(Cl)cc1 (stereo not given) | 14.5% | 34.8% | 73% | 34.9% | 42% | 21.6% | 27.7% | 22.2% | 41.5% | 44.5%
5 | Cc1noc2c(Cc3ccccc3)nn(CC(=O)N/N=C/c3ccc(F)cc3)c(=O)c12 | 94.1% | 94.8% | 9.02% (active) | 32.4% | 42.8% | 65.6% | 76% | 94% | 36.3% | 90.4%
6 | COc1ccccc1[C@H]1C(C(=O)c2ccc(O)cc2)C2(N[C@@H]1c1ccccc1)C(=O)Nc1ccc(Br)cc12 (stereo not given in full) | 34.4% | -9.98% (active) | 41% | 49.3% | 26.1% | 23.2% | 26.4% | 38.1% | -39.3% (active) | 60%
7 | CCCn1c(=O)c2[nH]c(-c3ccc(OCc4nc5ccc(F)cc5[nH]4)cc3)nc2n(CCC)c1=O | 28.7% | 26.7% | -23.5% (active) | 50.4% | 0.191% (active) | 36.3% | -22.5% (active) | 3.86% (active) | -29.3% (active) | 38%
8 | COc1ccc(-c2cc(C(=O)N=Nc3c(O)[nH]c4ccc(Br)cc34)c3ccccc3n2)cc1 | -60.8% (active) | -1.14% (active) | 108% | -3.47% (active) | -67.7% (active) | 23.1% | 84.8% | 32.6% | -51.5% (active) | 65.9%
9 | COc1cc(/C=C/C(=O)c2ccc(C(F)(F)F)cc2)ccc1Oc1nc(Nc2ccc(F)cc2)nc(N(C)C)n1 | 70% | 74.1% | 99.7% | 83% | 74.2% | 76% | 61.7% | 57.7% | 46.9% | 85.9%
10 | CN(C(=O)c1ccc(C(C)(C)C)cc1)c1sc2c(c1C#N)CCC(=O)C2 | -68.6% (active) | 113% | 98% | 8.17% (active) | -22.7% (active) | 2.52% (active) | -69.7% (active) | -43.7% (active) | -71.5% (active) | 60.3%
11 | C=C(C)[C@@H]1CC[C@]2(C)[C@H](CC=C3[C@@H]4CC(C)(C)CC[C@]4(C(=O)N4CCOCC4)CC[C@]32C)[C@@]1(C)CCCN | -83.6% (active) | -91% (active) | -91.2% (active) | -93.7% (active) | -81.2% (active) | -79.8% (active) | -96.5% (active) | -93.8% (active) | -81.7% (active) | -97% (active)
12 | NS(=O)(=O)c1ccc(NC(=O)CSc2ccc(-c3ccc(Cl)cc3)nn2)c(Br)c1 | 54.1% | 64.7% | 42.3% | 27% | -25.6% (active) | 35.7% | 68.8% | 65.4% | 19.7% | 79.5%
13 | CC(C)CCSc1nc(NC2CC2)c(C#N)c(-c2ccc(C(C)C)cc2)n1 | 106% | 108% | 111% | 98.6% | 106% | 106% | 102% | 98.3% | 100% | 110%
14 | NC1=NC(c2ccccc2Cl)N=C(Nc2nn[nH]n2)N1 (stereo not given) | 103% | 115% | 95.2% | 99.6% | 97.5% | 103% | 98% | 94.1% | 94.2% | 124%
15 | COc1ccc(/C=C/C(=O)c2ccc(S(=O)(=O)NCCNc3nc(Nc4ccc(F)cc4)nc(N(C)C)n3)cc2)cc1 | 1.91% (active) | -46.4% (active) | 52.6% | 36.1% | 20.8% | 15.7% | 21.2% | 29.6% | -55.4% (active) | 31.6%
16 | C=C1CC[C@H](C(=C)C)[C@H]2C=C(C)C(=O)C3=C(C(=O)[C@@](C)(O)C3)[C@H]12 | -80.8% (active) | -37.6% (active) | -71% (active) | -90.9% (active) | -95.9% (active) | -73.2% (active) | -90.4% (active) | -53.5% (active) | -75.9% (active) | -89.2% (active)
17 | CC1(c2ccccc2)NC(=O)N(CC(=O)Nc2ccc(C(=O)/C=C/C=C/c3ccccc3)cc2)C1=O (stereo not given) | 12.8% | 25.4% | 54.9% | 61.6% | 14.7% | 36.4% | 51.6% | 43.1% | 26% | 70.9%
18 | O=C(Nc1ccccc1)Nc1nc2ccccc2s1 | 66.7% | 89.4% | 109% | 89.7% | 95.9% | 67.3% | 61.1% | 48.3% | 83.2% | 41.4%
19 | O=C(Cc1ccc2c(c1)CN(C1CCC(=O)NC1=O)C2=O)NCCc1ccccc1 (stereo not given) | -0.692% (active) | 31.3% | 1.96% (active) | 15.6% | 67.8% | 11.9% | -54.2% (active) | 53.7% | 81.2% | 37.4%
20 | C=C(C)[C@@H]1CC[C@]2(C(=O)OC)CC[C@]3(C)[C@H](CC[C@@H]4[C@@]5(C)CC[C@H](N)C(C)(C)[C@@H]5CC[C@]43C)[C@@H]12 | -97.2% (active) | -70.6% (active) | -91.5% (active) | -99.3% (active) | -85.4% (active) | -28.2% (active) | -54.9% (active) | -97.9% (active) | -98.4% (active) | -100% (active)
21 | OCCNc1oc(-c2ccccc2)nc1[P+](c1ccccc1)(c1ccccc1)c1ccccc1 | 77.8% | 10.4% | -1.51% (active) | 4.29% (active) | 14.7% | 10.6% | -100% (active) | -66.4% (active) | 2.03% (active) | 3.6% (active)
22 | O=C(c1ccc(Cl)cc1)C1[C@H](c2ccccc2Br)[C@@H](c2ccccc2)NC12C(=O)Nc1ccc(Cl)cc12 (stereo not given in full) | 8.84% (active) | -14.6% (active) | 36.5% | 33.6% | 6.14% (active) | 38.1% | 15.9% | 22% | -91% (active) | 55.4%
23 | O=c1[nH]c2ccc(Cl)cc2cc1CSc1ccc(Nc2nccc(-c3ccc4ccccc4c3)n2)cc1 | 12.6% | 75.1% | 107% | 71.8% | 45.7% | 62.4% | 98.4% | 106% | 60.4% | 90.8%
24 | O/N=C(\CSc1nnc(-c2c[nH]c3ccccc23)n1-c1ccccc1)c1ccc(Cl)cc1 | -48.1% (active) | 4.47% (active) | 48% | 17.4% | 30.5% | -38% (active) | 21.2% | -43.2% (active) | -89.3% (active) | 21.2%
25 | COc1cc2c3c(n(CCCNCCO)c(=O)c2cc1OC)-c1nc2c(cc1C3=O)OCO2 | 48.5% | 5.98% (active) | 18.8% | 13.7% | 12.4% | 27.1% | 30.4% | 1.57% (active) | -90.8% (active) | 72.2%
26 | CN1CCN(Cc2ccc(NC(=O)c3cncc(C#Cc4cnc5ccc(N[C@@H]6CCOC6)nn45)c3)cc2C(F)(F)F)CC1 | -85.6% (active) | -44.4% (active) | -96.1% (active) | -100% (active) | -82.3% (active) | -46.9% (active) | -100% (active) | -90% (active) | -100% (active) | -95.3% (active)
